IMPase Li inh = membrane-permeable IMPase blocker, potentiated with lithium. CHO-M1 cells, IP1 TR-FRET (IP-One), carbachol + lithium. AID 1457. Potency, µM (series often up to 59.4 µM), most hits filed as inhibitors. 0.35% of 210,000 active;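 note: IP1 builds up when IMPase is blocked and the TR-FRET signal falls; nearly all actives have a fitted effect of over 50% in size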
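CHO cells stably expressing M1 receptor (2000/well) were cultured 16–30 h, then exposed to compounds with a small lithium addition for 30 min at 37C. IP1 was measured by TR-FRET competition; AC50 from Hill fits.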
KinaseGlo FLuc = blocks Kinase-Glo luciferase, a counter-screen artifact | Q27757 | Kinase-Glo luciferase, ATP luminescence, 8 min | Potency, µM (titrated, usually from 38.3 µM), hits mostly inhibitors | 0.28% of 200,000 active | AID 1379; note: nearly all actives have a fitted effect of over 60% in size
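Kinase-Glo luciferase light output from ATP and luciferin was measured with 10 uM ATP, within the enzyme's linear range. Buffer: 50 mM imidazole pH 7.2, 50 mM KCl, 7 mM MgCl2, 0.01% Tween 20, 0.05% BSA; luminescence read after 8 min at ambient temperature.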
LMNA splice mod = LMNA splicing modulation; HeLa LMNA splicing GFP/RFP minigene ratio, 48 h; Potency, µM (doses to about 46.1 µM), usual class: inhibitors; 0.01% of 200,000 active; AID 1487; active = well fitted inhibition curve with a large enough effect in the signal ratio, with a control signal flat, not every such curve was filed as active; inconclusive = small, poorly fitted or top-dose-only effect, or effect the other way, or a change in a side signal; the % refers to the signal ratio
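Read-out is the ratio of GFP to DsRed2 object intensity, acquired by 488 nm laser-scanning cytometry on HeLa lamin A-EGFP minigene reporter cells. Compound incubation 48 hrs at 37 °C in Opti-MEM with 2% FBS; DMSO 0.5% final.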
TCR activator = T cell receptor activation. 330,000 tested, under 10 active. Potency, µM (titrated, usually from 9.22 µM), actives largely listed as activators. primary human leukocytes, anti-CD3, IL-2 HTRF, 48 h
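TCR engagement came from a-CD3 beads alone, with compounds added to primary human leukocytes for 48 hr. Secreted IL-2 bridged europium cryptate- and d2-labelled anti-IL-2 antibodies, giving FRET emission at 665nm after 320nm excitation.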
Numbers stand for hits; [ ] = dose if it differs, or a comment. In the library only some 0.34% were active in any assay of this set; here they are far more common. Unless noted, calls come from the whole dose curve; as a rule, active = well fitted curve in the direction sought with a large enough effect; inconclusive = small, poorly fitted or top-dose-only effect, or another doubt; inactive = no such curve, though single readings can be large; an effect the other way counts as inactive or inconclusive.

For O=C(O)C[C@H]1OCC=C2C[N@@+]3([O-])CC[C@]45c6ccccc6N[C@@H]4[C@@H]1[C@H]2C[C@H]53 the results were IMPase Li inh inactive and KinaseGlo FLuc inactive[7.66 µM].
Screening COc1cc([N+](=O)[O-])cc2sc(NC(=O)C(C)(C)C)nc12 returned IMPase Li inh inactive, KinaseGlo FLuc inactive, LMNA splice mod inactive and TCR activator inactive.
Brc1ccc(-c2nc(N/N=C/c3cccnc3)c3ccccc3n2)cc1 was read as IMPase Li inh inactive, KinaseGlo FLuc 7.1µM, LMNA splice mod inconclusive and TCR activator inactive.
Cc1cc(OCC(C)C)ccc1/C(O)=C1/C(=O)C(=O)N(Cc2cccnc2)C1c1ccncc1 (stereo not drawn) was read as IMPase Li inh 4.5µM, KinaseGlo FLuc inactive, LMNA splice mod inactive and TCR activator inactive.
For N#Cc1c(-c2ccccc2)nc(-c2ccccc2)[nH]c1=O the results were IMPase Li inh 3.5µM, KinaseGlo FLuc inactive, LMNA splice mod inactive and TCR activator inactive.
Screening N#Cc1c(-c2ccco2)nc(SCC(=O)Nc2cccc(Cl)c2)[nH]c1=O returned IMPase Li inh 10µM, KinaseGlo FLuc inactive and LMNA splice mod inactive.
`Cc1ccc(Sc2ccc(NC(=O)c3ccc(S(C)(=O)=O)cc3Cl)cc2)cc1` gave IMPase Li inh 14µM, KinaseGlo FLuc inactive, LMNA splice mod inactive and TCR activator inactive.
`COc1ccccc1C(C)Nc1nc(-c2cccnc2)nc2ccccc12` (stereo not drawn) gave TCR activator inactive.
For O=C1c2ccccc2-c2nnc(-c3ccc(F)cc3)cc21 the results were IMPase Li inh inactive, KinaseGlo FLuc 5µM and LMNA splice mod inactive[9.22 µM].
`COCCCN1C(=O)C(O)=C(C(=O)c2ccco2)C1c1ccccc1` (stereo not drawn) gave IMPase Li inh 7.9µM, KinaseGlo FLuc inactive, LMNA splice mod inactive and TCR activator inactive.
For O=C(/C=C/Nc1ccc(Br)cc1F)c1ccco1 the results were IMPase Li inh inactive, KinaseGlo FLuc 13µM, LMNA splice mod inactive and TCR activator inactive.
For O=C(/C=C\Nc1ccc2c(c1)OCO2)c1cccs1 the results were IMPase Li inh inactive, KinaseGlo FLuc 13µM, LMNA splice mod inconclusive and TCR activator inactive.
`Fc1ccc(/C=N/Nc2nccnc2Cl)cc1` gave TCR activator inactive.
`Cc1nnc(N2C(=O)C(O)=C(C(=O)c3ccco3)C2c2cccc3ccccc23)s1` (stereo not drawn) gave TCR activator inactive.
`CCCCn1c(N)c(N(CC(C)C)C(=O)c2ccc(Br)s2)c(=O)[nH]c1=O` gave TCR activator inactive.
`CSc1ccccc1-c1n[nH]c(=S)o1` gave IMPase Li inh 10µM, KinaseGlo FLuc inactive, LMNA splice mod inactive and TCR activator inactive.
`Cc1ccccc1N1C(=O)CC(Sc2nnc(-c3ccccc3)o2)C1=O` (stereo not drawn) gave IMPase Li inh 10µM, KinaseGlo FLuc inactive, LMNA splice mod inactive and TCR activator inactive.
`COc1ccc(/C=C/C(=O)c2ccccn2)cc1` gave IMPase Li inh inactive, KinaseGlo FLuc 4µM and LMNA splice mod inactive.
`COc1ccc(C(=O)NCCC(=O)N2CCC3(CC2)NCCc2[nH]cnc23)cc1` gave TCR activator inactive.
`CSCCC(Nc1ncnc2ccc(Br)cc12)C(=O)O` (stereo not drawn) gave IMPase Li inh 10µM, KinaseGlo FLuc inactive, LMNA splice mod inactive and TCR activator inactive.
`Cc1ccccc1-c1cc2c(nn1)-c1ccccc1C2=O` gave IMPase Li inh inactive, KinaseGlo FLuc 5µM, LMNA splice mod inconclusive and TCR activator inactive.
For COc1cccc2cc(C(=O)NCc3ccco3)c(=O)oc12 the results were IMPase Li inh 11µM, KinaseGlo FLuc inactive, LMNA splice mod inactive and TCR activator inactive.
Screening Cc1c(C(=O)NCCCN2CCOCC2)oc2c1C1(CCC2)SCCS1 returned IMPase Li inh inactive, KinaseGlo FLuc inactive, LMNA splice mod inconclusive and TCR activator inactive.
Screening CC(=O)c1sc(NC(=O)COc2ccccc2)nc1C returned IMPase Li inh 10µM, KinaseGlo FLuc inactive, LMNA splice mod inactive and TCR activator inactive.
`Cc1ccsc1/C=N/Nc1nc(=O)[nH]nc1C` gave IMPase Li inh inactive, KinaseGlo FLuc 4.5µM, LMNA splice mod inconclusive and TCR activator inactive.
Cc1cccc2sc(NNC(=O)c3ccc(S(=O)(=O)N4CC(C)CC(C)C4)cc3)nc12 (stereo not drawn) was read as IMPase Li inh inactive, KinaseGlo FLuc inactive, LMNA splice mod 18µM and TCR activator inactive.
`C/C(=N/NC(=O)c1ccccn1)c1ccco1` gave IMPase Li inh inactive, KinaseGlo FLuc 7.1µM, LMNA splice mod inactive and TCR activator inactive.
`COC(=O)CSc1nc2c(cnn2-c2ccc(F)cc2)c(=O)[nH]1` gave LMNA splice mod inactive and TCR activator inactive.
Screening Cn1c(/C=C/c2ccccc2)nc2ccccc21 returned IMPase Li inh inactive, KinaseGlo FLuc 7.1µM and TCR activator inactive.
`COc1ccc(-c2csc(C3=C(O)CN(Cc4ccc(Cl)cc4)C3=N)n2)cc1OC` gave IMPase Li inh inactive, KinaseGlo FLuc inactive, LMNA splice mod inconclusive and TCR activator inactive.
CN(C)C1C(=O)C(C(N)=O)C(=O)C2(O)C(=O)C3C(=O)c4c(O)ccc(Cl)c4C(O)C3CC12 (stereo not drawn) was read as IMPase Li inh 10µM and KinaseGlo FLuc inactive.
`O=C(COC(=O)c1ccc(Cl)nc1)NCCc1ccccc1` gave TCR activator inactive.
COCC(=O)Nc1ccccc1C(=O)Nc1ccc(OC)cc1 was read as IMPase Li inh 32µM, KinaseGlo FLuc inactive, LMNA splice mod inactive and TCR activator inactive.
Screening Cc1nc(SC(C(N)=O)c2ccccc2)c(C#N)c(C)c1C (stereo not drawn) returned TCR activator inactive.
S=c1[nH]nc(-c2ccccc2)o1 was read as IMPase Li inh 11µM, KinaseGlo FLuc inactive, LMNA splice mod inactive and TCR activator inactive.
`O=C(Nc1nc2ccccc2[nH]1)C1CCCO1` (stereo not drawn) gave IMPase Li inh inactive, KinaseGlo FLuc inactive, LMNA splice mod inactive and TCR activator inactive.
Screening O=C(/C=C/Nc1ccccc1F)c1cccs1 returned IMPase Li inh inactive, KinaseGlo FLuc inconclusive, LMNA splice mod inactive and TCR activator inactive.
`COc1ccc(NC(=O)Nc2ccccc2SC)cc1` gave IMPase Li inh inactive, KinaseGlo FLuc 10µM and TCR activator inactive.
`O=C(COC(=O)c1cc(-c2ccc(Cl)s2)nc2ccccc12)NCc1ccco1` gave IMPase Li inh inconclusive, KinaseGlo FLuc inactive, LMNA splice mod inactive and TCR activator inactive.

Source: PubChem BioAssay (National Center for Advancing Translational Sciences (NCATS))
